Many of the other results were omitted from the sample, so hits are more common in it than they were.
RE007 growth inh: less growth of the S. pombe RE007 Vpr strain. S. pombe RE007 Vpr strain, BacTiter-Glo ATP luminescence, 24 h. Potency, µM (top dose mostly 92.2 µM), most hits filed as inhibitors. 360,000 tested, 0.21% active. AID 651644; active = well fitted falling curve with a large enough effect; inconclusive = small, poorly fitted or top-dose-only effect; inactive = no such curve, though single readings can be large or run the other way; note: nearly all actives have a fitted effect of over 50% in size
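Fission yeast strain RE007, carrying one chromosomally integrated HIV-1 vpr copy, was seeded at OD 0.01 in PMG+AL medium with 23 nL pinned compound. After 24 h at 30 °C and 99% humidity, viability was read by BacTiter-Glo luminescence.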
Shiga toxin inh: blocks Shiga toxin action in Vero cells; Vero cells, Shiga toxin protein synthesis inhibition reporter; inhibition, % at 38.7 µM; 290,000 tested, 9.2% active; AID 2315; in the data active = inhibition mostly above about 28%, no sharp cut-off; inactive = mostly below about 43%
Cycloheximide cs: counter-screen hit for Shiga toxin inhibitors, cycloheximide; cell reporter, cycloheximide protein synthesis inhibition counterscreen; max response, %; 300,000 tested, 12% active; AID 2314; in the data active = max response mostly above about 13%, no sharp cut-off; inactive = mostly below about 14%; note: read at 38.3 µM for the half of the compounds with a filed dose
LmPK inh: blocks Leishmania mexicana pyruvate kinase activity | Q27686 | purified LmPK, Kinase-Glo ATP luminescence, 1 h | Potency, µM (series often up to 57.5 µM), usual class: inhibitors | 290,000 tested, 0.37% active | AID 1721
Target sequence (Q27686 whole entry, looked up): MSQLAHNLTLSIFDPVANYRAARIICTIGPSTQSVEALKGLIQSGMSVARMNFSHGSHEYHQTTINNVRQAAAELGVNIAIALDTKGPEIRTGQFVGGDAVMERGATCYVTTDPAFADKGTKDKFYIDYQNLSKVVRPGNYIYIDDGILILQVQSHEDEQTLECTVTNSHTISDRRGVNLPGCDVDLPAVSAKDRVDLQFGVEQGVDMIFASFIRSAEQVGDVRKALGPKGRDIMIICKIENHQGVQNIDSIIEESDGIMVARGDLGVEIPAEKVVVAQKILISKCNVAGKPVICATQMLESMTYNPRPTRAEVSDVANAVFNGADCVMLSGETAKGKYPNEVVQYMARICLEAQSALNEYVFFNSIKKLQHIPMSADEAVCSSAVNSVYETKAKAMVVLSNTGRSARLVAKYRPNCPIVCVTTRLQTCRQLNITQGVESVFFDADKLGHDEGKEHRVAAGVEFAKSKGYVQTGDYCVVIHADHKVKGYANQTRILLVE
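Screened at intermediate enzyme activity to detect both inhibitors and activators: LmPK at 0.1 nM, with a 0.5 nM enzyme column as activation reference. PEP 0.5 mM, ADP 0.1 mM; ATP detected by luminescence after 1 h.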
FBPA Giardia inh: inhibitors of Giardia lamblia fructose-1,6-bisphosphate aldolase | purified Giardia FBPA | Potency, µM (top dose mostly 59.6 µM), most hits filed as inhibitors | 290,000 tested, 0.71% active; note: nearly all actives have a fitted effect of over 55% in size
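40 nM FBPA preincubated 10 min at RT with compound (up to 57.5 uM final), then substrate plus GAPDH/TPI/NAD/arsenate coupling and diaphorase/resazurin added. Fluorescence read after 20 min at RT, 525/598 nm.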
TbPYK inhibitor: blocks Trypanosoma brucei pyruvate kinase; 410,000 tested, 0.12% active; Potency, µM (series often up to 76.8 µM), usual class: inhibitors; AID 624173; TbPYK enzyme, Kinase-Glo Plus ATP luminescence, 45 min; Q57TT1; note: nearly all actives have a fitted effect of over 50% in size
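Glycolytic pyruvate kinase of T. brucei was incubated with substrate, test compound and 130 uM ADP for 45 minutes at room temperature. Luminescent Kinase-Glo Plus signal was measured after 10 minutes.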
A number is an active result; - = inactive; ? = inconclusive; . = no result given; [ ] = remark or other dose. Unless noted, calls come from the whole dose curve; as a rule, active = well fitted curve in the direction sought with a large enough effect; inconclusive = small, poorly fitted or top-dose-only effect, or another doubt; inactive = no such curve, though single readings can be large; an effect the other way counts as inactive or inconclusive.

SMILES | RE007 growth inh | Shiga toxin inh | Cycloheximide cs | LmPK inh | FBPA Giardia inh | TbPYK inhibitor
COc1cc(Cl)c(S(=O)(=O)N2CCCC2)cc1Cl | - | - | - | - | - | -
O=C(c1ccc2c(c1)OCO2)C1CCCN(C(=O)Nc2ccc(F)cc2F)C1 (centres undefined) | - | - | 18 | - | - | -
Cc1cccc(NC(=O)[C@@H](NC(=O)[C@@H]2Cc3ccccc3CN2)C(C)C)c1 | - | - | - | - | - | -
O=C(NN=C1CCCCCCCCCCC1)c1ccccc1F | - | 70.5 | 78.1 | - | - | -
COc1ccc(C)cc1N(CC(=O)NCCN1CCOCC1)S(=O)(=O)c1ccccc1 | - | . | . | . | . | -
Cc1cc(C(=O)N(C)C)sc1-c1ccccc1 | ? | 71.2 | 63.3 | - | - | -
O=c1c(-c2ccc(Cl)cc2)cnc2n1CCS2 | - | 67 | 29 | - | - | -
O=C(Nc1nc(-c2ccc(-c3ccccc3)cc2)cs1)C1=COCCO1 | - | - | - | - | - | -
CC1CCN(C2=C(NS(=O)(=O)c3ccc(Cl)cc3)C(=O)c3ccccc3C2=O)CC1 | - | 84.6 | 22.5 | - | ? | -
O=C(COc1ccccc1F)Nc1c(C(=O)Nc2cccc(F)c2)oc2ccccc12 | . | . | . | . | . | -
OC1OC[C@H](O)[C@@H](O)[C@@H]1O (some centres undefined) | . | - | - | . | - | .
Nc1cccc2c1C(=O)N(C(=O)/C=C/c1ccc(F)cc1)C2=O | ? | 76.2 | 37.3 | - | - | -
CC(C)CCNC(=S)Nc1ccc([N+](=O)[O-])cc1 | - | - | 30 | - | - | -
O=C1CC(c2ccc3c(c2)OCO3)c2cc(O)ccc2O1 (centres undefined) | . | - | - | . | - | .
CCOC(=O)c1ccc(NCc2ccc3c(c2)OCO3)cc1 | - | 66.0 | 34.7 | - | - | -
CCCN1CCN(C(=O)c2cc(COc3ccc(F)c(F)c3)on2)CC1 | - | 40 | 29 | - | - | -
Cc1cccc(NC(=O)Cc2noc3ccccc23)c1C | - | 34 | - | - | - | -
COc1ccc(CNC(=O)COC(=O)CO/N=C(\C)c2ccc3c(c2)OCO3)cc1 | - | . | . | . | . | -
C[C@H]1C=CC(=O)C[C@H]1c1c(F)cccc1Cl | . | - | - | . | - | .
CCCCNC(=O)C(CC)Sc1nnc(-c2ccc(F)cc2)c(-c2ccc(F)cc2)n1 (centres undefined) | . | . | . | . | . | -
Cc1ccc(/C=C/S(=O)(=O)NCCC(=O)NCc2ccccc2F)cc1 | - | . | . | . | . | -
Cc1cccc(CNC(=O)CSCc2cnn(-c3ccccc3)c2-n2cccc2)c1 | . | . | . | . | . | -
CCn1cc(C(=O)NCCc2ccc(OC)c(OC)c2)c(=O)c2cc(S(=O)(=O)N3CCc4ccccc4C3)ccc21 | . | . | . | . | . | -
Cc1ccc(-c2nn(-c3ccccc3)cc2/C=N/NC(=O)c2ccc(Br)o2)cc1 | - | 36 | 24 | - | - | -
CCOc1cccc2sc(=NC(=O)CCS(=O)(=O)c3ccccc3)n(CC)c12 | - | - | - | - | - | -
SMILES | RE007 growth inh | Shiga toxin inh | Cycloheximide cs | LmPK inh | FBPA Giardia inh | TbPYK inhibitor
CCCC[C@H](NC(=O)[C@H](CC(C)C)NC(=O)[C@@H](Cc1c[nH]c2ccccc12)NC(=O)[C@H](Cc1ccccc1)NC(=O)[C@@H](Cc1c[nH]c2ccccc12)NC(=O)[C@H](CC(N)=O)NC(=O)[C@@H](Cc1c(Cl)cccc1Cl)NC(=O)[C@@H]1CCCN1C(=O)[C@H](Cc1ccccn1)NC(=O)[C@@H]1CCCN1C(=O)[C@H](N)CCCCNC(=O)c1cccnc1)C(N)=O | . | - | - | . | - | .
O=C(OCc1nnc(-c2ccccc2)o1)c1cc(F)c(F)cc1Cl | - | - | - | - | - | -
CCOc1ccc(NC(=O)CN2C(=O)c3ccccc3C2=O)cc1 | - | - | - | - | - | -
COC(=O)N/N=C\c1ccc(OC/C=C/c2ccccc2)cc1 | - | - | 15 | - | - | -
CC(=O)Nc1ccc(-c2ccc(NC(C)=O)cc2)cc1 | - | 60 | 33 | - | - | -
NC(=O)c1c(NC(=O)c2ccc([N+](=O)[O-])o2)sc2c1CCCC2 | - | - | - | - | - | -
CCC(Oc1ccccc1F)C(=O)Nc1c(C(=O)c2ccccc2)oc2ccccc12 (centres undefined) | . | . | . | . | . | -
Cc1cc(C(=O)N/N=C2\CC(=O)CC(C)(C)C2)c(C)n1-c1ccccc1 | - | 89 | 87 | - | - | -

Bioassay records: PubChem, National Center for Advancing Translational Sciences (NCATS)
